# Laboratory results: PubChem BioAssay (EPA / NIEHS)
# Several values for one entry are separate records, joined by “and”; a condition that tells them apart may be missing. Identical values can stand only once. Results filed as inconclusive are left out. Where a structure was tested more than once in an assay, its records may differ in their call. Activity calls are given as the source filed them. Rule for the calls, unless noted: active = hit-call score of the fitted dose curve at least 0.9, where 1 is the maximum; inconclusive = response in the unintended direction; inactive = score below 0.9.
# What was measured:
# [1] = read-out: solute carrier (SLC22A6), SLC22A6 (gene 9356); assay: LTEA_HepaRG_SLC22A6: Life Technologies and Expression Analysis (LTEA) Assay for solute carrier (SLC22A6) using HepaRG (AID 2283653; active = hit-call score of the fitted dose curve at least 0.9, where 1 is the maximum; inactive = score below 0.9); conditions: mRNA level, 48 h; actives raise or lower the signal
# Outline: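 Read-out is SLC22A6 transcript level by qRT-PCR, normalised to three housekeeping genes and fitted for gain or loss relative to 0.5% DMSO vehicle. Human HepaRG cells received chemicals at up to 100 uM for 48 h.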
# [2] = Tanguay_ZF_120hpf_SWIM_legacy: (Legacy) Oregon State University Tanguay Lab 120 Hour Post-fertilization zebrafish Assay for Swim Bladder Malformation (AID 2283654);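 note: swim bladder malformation in each larva scored yes or no under brightfield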
# Outline: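 Dechorionated Tropical 5D wild-type embryos, placed singly from 6 hpf, were statically exposed at 28C to 120 hpf with 0.64% DMSO final; swim bladder malformation was scored present/absent by brightfield microscopy, gain of signal relative to DMSO controls.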
# [3] = Tanguay_ZF_120hpf_TRUN_legacy: (Legacy) Oregon State University Tanguay Lab 120 Hour Post-fertilization zebrafish Assay for Truncated Body (AID 2283655)
# Outline: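 Truncated body is recorded as a binary endpoint at 120 hpf by brightfield imaging of wild-type 5D larvae. Exposure runs statically from 6 hpf at 28C with 0.64% DMSO; embryos dying earlier are not scored.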
# [4] = read-out: solute carrier (SLC10A1), SLC10A1 (gene 6554); assay: LTEA_HepaRG_SLC10A1: Life Technologies and Expression Analysis (LTEA) Assay for solute carrier (SLC10A1) using HepaRG (AID 2283657; active = hit-call score of the fitted dose curve at least 0.9, where 1 is the maximum; inactive = score below 0.9); conditions: mRNA level, 48 h; actives raise or lower the signal
# Outline: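 Differentiated HepaRG cells were plated 48 h, then exposed in serum-free induction medium for 48 h to 8 concentrations (top 100 uM, half-log steps, 0.5% DMSO). SLC10A1 mRNA was quantified by qRT-PCR normalized to ACTB, GAPDH, POLR2A; bidirectional fit versus DMSO.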
# [5] = read-out: matrix metalloproteinase-1 (MMP1), MMP1 (gene 4312); assay: LTEA_HepaRG_MMP1: Life Technologies and Expression Analysis (LTEA) Assay for matrix metalloproteinase-1 (MMP1) using HepaRG (AID 2283658; active = hit-call score of the fitted dose curve at least 0.9, where 1 is the maximum; inactive = score below 0.9); conditions: mRNA level, 48 h; actives raise or lower the signal
# Outline: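 HepaRG, ~100,000 cells/well, 48 h pre-culture; serum-free induction medium; test chemical 8 conc (max 100 uM, half-log), duplicate, 48 h; 0.5% DMSO; qRT-PCR MMP1, housekeeping-normalized; gain/loss fit vs DMSO.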
# [6] = read-out: xenobiotic metabolism (CYP1A1), CYP1A1 (gene 1543); assay: CLD_CYP1A1_6hr: CellzDirect (CLD) Gene Expression Assay for xenobiotic metabolism (CYP1A1) at 6 hours (AID 2283661)
# Outline: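 Primary human hepatocytes from two donors, compound versus 0.2% DMSO vehicle. CYP1A1 mRNA measured 6 h after dosing by quantitative nuclease protection assay with chemiluminescent read-out; induction fitted relative to DMSO, cytotoxicity flagged by microscopy.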
# [7] = tested on: Thyroperoxidase (TPO), gene 54314; assay: CCTE_Simmons_AUR_rTPO: CCTE's Amplex UltraRed Assay for Thyroperoxidase (TPO) Inhibition, Simmons Lab (AID 2283662);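 for AC50: potency for loss of signal meaning inhibition of peroxidase activity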
# Outline: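 Endpoint is decreased Amplex UltraRed fluorescence after a 30-min, 37C reaction of rat thyroid microsomes with 300 uM H2O2. Eight test concentrations (5 nM–87.5 uM final) in 0.5% DMSO, three biological replicates each.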
# [8] = CCTE_Simmons_CellTiterGLO_HEK293T: Viability Assessment in CCTE's Assays for Thyroperoxidase (TPO) Inhibition, Simmons Lab (AID 2283665);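 for AC50: cells exposed to compound for 24 h before readout; actives reduce ATP signal below DMSO vehicle meaning cytotoxicity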
# Outline: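 Cytotoxicity counter-screen: human HEK293T cells in low-serum (1% FBS) medium receive test chemical, 5 nM to 87.5 uM final, for 24 h; ATP is quantified by luciferase luminescence.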
# [9] = read-out: xenobiotic metabolism (CYP1A2), CYP1A2 (gene 1544); assay: CLD_CYP1A2_6hr: CellzDirect (CLD) Gene Expression Assay for xenobiotic metabolism (CYP1A2) at 6 hours (AID 2283663);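 for AC50: potency is for induction meaning a rise in mRNA above DMSO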
# Outline: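 Primary human hepatocytes from two donor preparations, dosed daily with multiple concentrations in 0.2% DMSO and harvested at 6 h. CYP1A2 mRNA induction measured by chemiluminescent qNPA, gain of signal fitted against DMSO; cytotoxicity flagged morphologically.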
# [10] = read-out: ABC Transporter (ABCB1), ABCB1 (gene 5243); assay: CLD_ABCB1_6hr: CellzDirect (CLD) Gene Expression Assay for ABC Transporter (ABCB1) at 6 hours (AID 2283659);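 note: hits raise ABCB1 transcript above the DMSO vehicle baseline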
# Outline: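 Primary human hepatocytes (two donor preparations) dosed daily for two days with chemicals at multiple concentrations, 0.2% DMSO vehicle; harvested 6 h post-dose. ABCB1 mRNA induction quantified by qNPA chemiluminescence; gain-of-signal fitted versus DMSO.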
smiles,measurement,setting,value
ClC1C(Cl)C(Cl)C(Cl)C(Cl)C1Cl (centres undefined),outcome,[1],inactive
same,outcome,[2],inactive
same,outcome,[3],inactive
same,outcome,[4],inactive
same,outcome,[5],inactive
Oc1cc(Cl)ccc1Oc1ccc(Cl)cc1Cl,outcome,[2],inactive
same,outcome,[3],inactive
same,outcome,[6],inactive
same,AC50,[7],36.3 µM (active) and 21.6 µM (active) and 43.6 µM (active)
same,outcome,[7],inactive
same,AC50,[8],13.1 µM (active) [middle of 4 runs]
O=S(=O)(O)C(F)(F)C(F)(F)C(F)(F)C(F)(F)C(F)(F)C(F)(F)C(F)(F)C(F)(F)F,outcome,[2],inactive
same,AC50,[3],10.6 µM (active) and 21.2 µM (active)
same,outcome,[3],inactive
same,outcome,[7],inactive
same,outcome,[9],inactive
same,AC50,[8],64.1 µM (active) and 57.1 µM (active)
Oc1ccc(Cl)cc1Cc1ccccc1,outcome,[2],inactive
same,outcome,[3],inactive
same,AC50,[7],12.7 µM (active)
CCCN(CCOc1c(Cl)cc(Cl)cc1Cl)C(=O)n1ccnc1,outcome,[1],inactive
same,outcome,[2],inactive
same,outcome,[3],inactive
same,AC50,[4],35.9 µM (active)
same,AC50,[5],69.2 µM (active)
same,outcome,[7],inactive
same,AC50,[9],0.0805 µM (active)
same,AC50,[8],89.5 µM (active)
COC(=O)c1ccccc1CS(=O)(=O)NC(=O)Nc1nc(OC)cc(OC)n1,outcome,[9],inactive
CC(C)OC(=O)Nc1cccc(Cl)c1,outcome,[2],inactive
same,outcome,[3],inactive
same,AC50,[9],3.11 µM (active)
CCN(CC)C(=O)SCc1ccc(Cl)cc1,outcome,[2],inactive
same,outcome,[10],inactive
same,outcome,[9],inactive
COP(=S)(OC)Oc1ccc([N+](=O)[O-])cc1,outcome,[2],inactive
same,outcome,[3],inactive
same,AC50,[7],4.82 µM (active)
same,AC50,[9],3.16 µM (active)
same,outcome,[8],inactive
CC(C)(C)C(O)/C(=C\c1ccc(Cl)cc1Cl)n1cncn1 (centres undefined),outcome,[2],inactive
same,outcome,[3],inactive
same,outcome,[9],inactive
O=C(O)COc1ccc(Cl)cc1Cl,outcome,[3],inactive
same,AC50,[9],1.89 µM (active)
CNC(=O)CSP(=S)(OC)OC,outcome,[2],inactive
same,AC50,[7],7.2 µM (active)
same,AC50,[9],0.327 µM (active)
same,outcome,[8],inactive
CCOCN(C(=O)CCl)c1c(C)cccc1CC,outcome,[2],inactive
same,AC50,[3],47.5 µM (active)
same,outcome,[9],inactive
COc1cc(OC)nc(NC(=O)NS(=O)(=O)c2cc(NC=O)ccc2C(=O)N(C)C)n1,outcome,[9],inactive
CNC(=O)Oc1cccc(N=CN(C)C)c1,outcome,[3],inactive
same,outcome,[6],inactive
same,AC50,[7],19.8 µM (active)
same,outcome,[9],inactive
same,outcome,[8],inactive
O=C(O)CCCOc1ccc(Cl)cc1Cl,outcome,[2],inactive
same,outcome,[3],inactive
same,outcome,[9],inactive
OCCOc1ccccc1,outcome,[2],inactive
same,outcome,[6],inactive
same,outcome,[9],inactive
CCc1ccc(C(=O)NN(C(=O)c2cc(C)cc(C)c2)C(C)(C)C)cc1,outcome,[2],inactive
same,outcome,[3],inactive
same,AC50,[9],33.7 µM (active)
Clc1ccccc1-c1nnc(-c2ccccc2Cl)nn1,outcome,[2],inactive
same,outcome,[3],inactive
same,outcome,[9],inactive
CCOc1nc(NC)nc(NC(=O)NS(=O)(=O)c2ccccc2C(=O)OC)n1,outcome,[9],inactive
CC1(c2ccc(Oc3ccccc3)cc2)OC(=O)N(Nc2ccccc2)C1=O (centres undefined),outcome,[3],inactive
same,AC50,[7],2.45 µM (active)
same,AC50,[8],20.2 µM (active)
CCS(=O)(=O)c1cccnc1S(=O)(=O)NC(=O)Nc1nc(OC)cc(OC)n1,outcome,[9],inactive
COP(=S)(OC)Oc1ccc(SC)c(C)c1,outcome,[2],inactive
same,outcome,[3],inactive
same,AC50,[7],34.3 µM (active)
same,AC50,[9],5.14 µM (active)
same,outcome,[8],inactive
COC(=O)c1ccccc1S(=O)(=O)NC(=O)Nc1nc(C)nc(OC)n1,outcome,[9],inactive
CNC(=O)Oc1ccccc1OC(C)C,outcome,[2],inactive
same,outcome,[3],inactive
same,outcome,[9],inactive
C[C@H]1[C@H](c2ccc(Cl)cc2)SC(=O)N1C(=O)NC1CCCCC1,outcome,[2],inactive
same,outcome,[3],inactive
same,outcome,[9],inactive
COP(=O)(OC)OC=C(Cl)Cl,outcome,[2],inactive
same,AC50,[7],21 µM (active)
same,outcome,[9],inactive
same,outcome,[8],inactive
COC(=O)c1ccccc1S(=O)(=O)NC(=O)N(C)c1nc(C)nc(OC)n1,AC50,[9],20 µM (active)
O=C(Nc1ccccc1)Nc1cnns1,outcome,[3],inactive
same,AC50,[7],43.8 µM (active)
same,AC50,[9],3.08 µM (active)
same,outcome,[8],inactive
[2H]C1([2H])[n+]2ccccc2-c2cccc[n+]2C1([2H])[2H],outcome,[9],inactive
O=[N+]([O-])/N=C1\NCCN1Cc1ccc(Cl)nc1,outcome,[3],inactive
same,outcome,[9],inactive
